Records with an inconclusive call do not appear. The source made the active and inactive calls. Calls come from the whole dose curve; as a rule, active = well fitted curve in the direction sought with a large enough effect in the repeat runs; inconclusive = weak or mixed curves; inactive = no such curve, though single readings can be large; an effect the other way counts as inactive or inconclusive. Positions of bridges follow the written chain, without caps; N, C: chain ends. Residues, ends and D or L forms follow the SMILES beside them.
Key:
[1] = qHTS assay to identify small molecule antagonists of the glucocorticoid receptor (GR) signaling pathway - cell viability counter screen (AID 720693); note: nearly all actives have a fitted effect of over 55% in size; note: potency is the fitted concentration of half-maximal effect
[2] = qHTS assay for identifying genotoxic compounds that show differential cytotoxicity against isogenic chicken DT40 cell lines with known DNA damage response pathways - wild type cell line (AID 743012); note: nearly all actives have a fitted effect of over 60% in size; note: potency is the fitted concentration of half-maximal effect
Outline: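 300 wt DT40 cells/well; cpd (DMSO) pintool-transferred after ~0.5 h at 37 C/5% CO2; 40 h incubation; CellTiter-Glo added, 30 min RT; luminescence read.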

[3] = qHTS assay for identifying genotoxic compounds that show differential cytotoxicity against isogenic chicken DT40 cell lines with known DNA damage response pathways - Rev3 mutant cell line (AID 743014); note: nearly all actives have a fitted effect of over 55% in size; note: potency is the fitted concentration of half-maximal effect
[4] = qHTS assay for identifying genotoxic compounds that show differential cytotoxicity against isogenic chicken DT40 cell lines with known DNA damage response pathways - Rad54/Ku70 mutant cell line (AID 743015); note: nearly all actives have a fitted effect of over 60% in size; note: potency is the fitted concentration of half-maximal effect
[5] = qHTS assay to identify small molecule antagonists of the androgen receptor (AR) signaling pathway - cell viability counter screen (AID 743033; note: nearly all actives have a fitted effect of over 45% in size; note: potency is the fitted concentration of half-maximal effect)
[6] = qHTS assay to identify small molecule antagonists of the androgen receptor (AR) signaling pathway using the MDA cell line - cell viability counter screen (AID 743041; note: nearly all actives have a fitted effect of over 45% in size)
Outline: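 Using the breast carcinoma line MDA-kb2 AR-luc, test chemicals were co-incubated with R1881 for 16 h; CellTiter-Fluor reagent, added at 15.5 h, provided a fluorescence measure of live cells.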

Measured: Potency

CC(C)C[C@H](NC(=O)[C@@H](Cc1c[nH]c2ccccc12)NC(=O)[C@H](Cc1ccc(O)cc1)NC(=O)[C@H](CO)NC(=O)[C@H](Cc1c[nH]c2ccccc12)NC(=O)[C@H](Cc1cnc[nH]1)NC(=O)[C@@H]1CCC(=O)N1)C(=O)N[C@@H](CCCN=C(N)N)C(=O)N1CCC[C@@H]1C(=O)NCC(N)=O
inactive: all assays above

CC(O)CN(C)C (centres undefined)
inactive: all assays above

CCOC(=O)Oc1c(OC)cc(C(=O)O[C@@H]2C[C@@H]3CN4CCc5c([nH]c6cc(OC)ccc56)[C@H]4C[C@@H]3[C@H](C(=O)OC)[C@H]2OC)cc1OC
active: [2] 10.1 µM | [3] 11.4 µM | [4] 12.7 µM
inactive: all other assays above

C=C[C@]1(C)C[C@@H](OC(=O)CSCCN(CC)CC)[C@]2(C)[C@H](C)CC[C@]3(CCC(=O)[C@H]32)[C@@H](C)[C@@H]1O
active: [2] 5.31 µM | [3] 5.96 µM | [4] 6.68 µM
inactive: all other assays above

CC(=O)[C@@]1(O)CC[C@H]2[C@@H]3C=C(Cl)C4=CC(=O)[C@@H]5C[C@@H]5[C@]4(C)[C@H]3CC[C@@]21C
inactive: all assays above

CCN(CC)CCOc1ccccc1OC
inactive: all assays above

CCOc1cc(-c2nccc3cc(OC)c(OC)cc23)cc(OCC)c1OCC
active: [2] 4.22 µM | [3] 6.68 µM | [4] 8.41 µM
inactive: [1] | [5] | [6]

Nc1nc2[nH]cc(CCc3ccc(C(=O)N[C@@H](CCC(=O)O)C(=O)O)cc3)c2c(=O)[nH]1
active: [2] 0.0266 µM | [3] 0.0119 µM | [4] 0.0106 µM
inactive: all other assays above

Cc1cc(C(=O)NNCc2ccccc2)no1
inactive: all assays above

CC1C(=O)CC2C3(C)CCC2(C(C)C(=O)O)C(=O)C13 (centres undefined)
inactive: all assays above

CCSc1ccc2c(c1)N(CCCN1CCN(C)CC1)c1ccccc1S2
active: [2] 11.4 µM | [3] 14.3 µM | [4] 11.4 µM
inactive: [1] | [5] | [6]

CC(C)(C)NC[C@H](O)COc1ccccc1C1CCCC1
active: [2] 6.39 µM | [3] 10.1 µM | [4] 10.1 µM
inactive: [1] | [5] | [6]

O=C(O)COc1ccc(CCNS(=O)(=O)c2ccccc2)s1
inactive: all assays above

O=C(O)c1cc(O)c2c(c1)[O][Bi][O]2
inactive: all assays above

Cc1cccc(Nc2ncccc2C(=O)O)c1C
inactive: all assays above

CC1=C(/C=C/C(C)=C/C=C/C(C)=C/C(=O)Oc2c(C)c(C)c3c(c2C)CC[C@@](C)(CCC[C@H](C)CCC[C@H](C)CCCC(C)C)O3)C(C)(C)CCC1
inactive: all assays above

CC(=O)N(CC(C)C(=O)O)c1c(I)cc(I)c(N)c1I (centres undefined)
inactive: all assays above

CCOC(=O)Cc1cccc(-c2cc(CCCCCCc3ccc(O[C@H]4O[C@H](COC(C)=O)[C@@H](OC(C)=O)[C@H](OC(C)=O)[C@@H]4OC(C)=O)c(-c4cccc(CC(=O)OCC)c4)c3)ccc2O[C@H]2O[C@H](COC(C)=O)[C@@H](OC(C)=O)[C@H](OC(C)=O)[C@@H]2OC(C)=O)c1
inactive: all assays above

COc1ccccc1N1CCN(CCCC(=O)c2ccc(F)cc2)CC1
active: [2] 13.3 µM | [3] 11.9 µM | [4] 26.6 µM
inactive: [1] | [5] | [6]

O=S(=O)(O)Oc1ccc(C(c2ccc(OS(=O)(=O)O)cc2)c2ccccn2)cc1
inactive: all assays above

O=C(Nc1ccc(Br)cc1)c1cc(Br)c(Br)s1
inactive: [6]
active: [1] 21.3 µM | [2] 26.6 µM | [3] 33.5 µM | [4] 26.6 µM | [5] 21.3 µM

NCCCC[C@H](NC(=O)[C@@H]1CCCN1C(=O)[C@@H]1CSSC[C@H](NC(=O)CNC(=O)CNC(=O)CN)C(=O)N[C@@H](Cc2ccc(O)cc2)C(=O)N[C@@H](Cc2ccccc2)C(=O)N[C@@H](CCC(N)=O)C(=O)N[C@@H](CC(N)=O)C(=O)N1)C(=O)NCC(N)=O (H-GGGCYFQNCPKG-NH2; disulfide 4-9)
inactive: all assays above

O=C1NCCN1c1ncc([N+](=O)[O-])s1
inactive: all assays above

CO[C@H]1O[C@@H]2O[C@@]3(C)CC[C@H]4[C@H](C)CC[C@@H]([C@H]1C)[C@@]24OO3
active: [2] 1.19 µM | [3] 1.68 µM | [4] 0.668 µM
inactive: all other assays above

From PubChem BioAssay (Tox21)
